Results on 21 molecules are retold here after PubChem BioAssay (NCATS).

Molecules are shown by their SMILES. Records with an inconclusive call do not appear. A number with no mark means an inactive call. The source made the active and inactive calls. Calls follow the shape of the dose curve; as a rule, active = well fitted curve in the direction sought with a large enough effect; inconclusive = small, poorly fitted or top-dose-only effect, or another doubt; inactive = no such curve, though single readings can be large; an effect the other way counts as inactive or inconclusive.

Test [1] has as its target Rap guanine nucleotide exchange factor 3 (Homo sapiens) (UniProt O95398). Description: Confirmatory qHTS for antagonist of cAMP-regulated guanine nucleotide exchange factor 3 (EPAC1) (AID 1645880). Also: nearly all actives have a fitted effect of over 55% in size. Also: potency is read from the fitted curve at half-maximal effect.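 As to activity, negative = inhibition: plate controls were DMSO only for no effect and full effect of the ATA control for full effect.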 To be noted: EPAC1 Rap1B-BODIPY-GDP exchange, fluorescence; activity, negative = inhibition: at 115 µM (top of the series). Put shortly: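 Nucleotide exchange uses 100 nM EPAC1, 250 nM RAP1B-BODIPY-GDP and 50 uM GDP, with compounds in a concentration-titration series. After 5 min at room temperature, fluorescence (480 nm ex/540 nm em) is read every 5 min for 30 min. Data are normalized to control ATA and DMSO.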
Background: In qHTS, concentration-response curves come from the screen itself.

Test [2] has the same target. Description: Confirmatory qHTS for agonist of cAMP-regulated guanine nucleotide exchange factor 3 (EPAC1) (AID 1645881). Also: nearly all actives have a fitted effect of over 75% in size. Also: potency is read from the fitted curve at half-maximal effect.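 As to activation: EPAC1 catalysed release of BODIPY-GDP from Rap1B seen as fluorescence loss; 100% = effect of cAMP agonist control.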
Test [3] deals with Rap guanine nucleotide exchange factor 4 (Homo sapiens) (UniProt Q8WZA2). Description: Confirmatory qHTS for agonist of cAMP-regulated guanine nucleotide exchange factor 4 (EPAC2) (AID 1645884).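 Also: nucleotide exchange releases bodipy-GDP from Rap1 and this lowers its fluorescence; nearly all actives have a fitted effect of over 65% in size.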 Also: potency is read from the fitted curve at half-maximal effect. As to activation: % is scaled to controls: 0 for no effect and ±100 for the full control effect.
Test [4] concerns the target Rap guanine nucleotide exchange factor 3 (Homo sapiens) (UniProt O95398). Description: Counterscreen qHTS for antagonist of cAMP-regulated guanine nucleotide exchange factor 3 (EPAC1) (AID 1645888).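 Also: fluorescence loss as bound BODIPY-GDP is released from Rap1B; % of control where 0% means no effect.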 Put shortly: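 Rap1B-BODIPY-GDP 250 nM + GDP 50 uM; cpds 7-pt, final 9.74 nM–152 uM (activator mode) or from 7.32 nM upwards (inhibitor mode); RT; FI 480/540 nm at 5 and 30 min, then ± cAMP, reread.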
Background: A counterscreen serves to expose hits that act by an unwanted route or on another target.

Chain of Rap guanine nucleotide exchange factor 3 (Homo sapiens) (O95398 whole entry, looked up): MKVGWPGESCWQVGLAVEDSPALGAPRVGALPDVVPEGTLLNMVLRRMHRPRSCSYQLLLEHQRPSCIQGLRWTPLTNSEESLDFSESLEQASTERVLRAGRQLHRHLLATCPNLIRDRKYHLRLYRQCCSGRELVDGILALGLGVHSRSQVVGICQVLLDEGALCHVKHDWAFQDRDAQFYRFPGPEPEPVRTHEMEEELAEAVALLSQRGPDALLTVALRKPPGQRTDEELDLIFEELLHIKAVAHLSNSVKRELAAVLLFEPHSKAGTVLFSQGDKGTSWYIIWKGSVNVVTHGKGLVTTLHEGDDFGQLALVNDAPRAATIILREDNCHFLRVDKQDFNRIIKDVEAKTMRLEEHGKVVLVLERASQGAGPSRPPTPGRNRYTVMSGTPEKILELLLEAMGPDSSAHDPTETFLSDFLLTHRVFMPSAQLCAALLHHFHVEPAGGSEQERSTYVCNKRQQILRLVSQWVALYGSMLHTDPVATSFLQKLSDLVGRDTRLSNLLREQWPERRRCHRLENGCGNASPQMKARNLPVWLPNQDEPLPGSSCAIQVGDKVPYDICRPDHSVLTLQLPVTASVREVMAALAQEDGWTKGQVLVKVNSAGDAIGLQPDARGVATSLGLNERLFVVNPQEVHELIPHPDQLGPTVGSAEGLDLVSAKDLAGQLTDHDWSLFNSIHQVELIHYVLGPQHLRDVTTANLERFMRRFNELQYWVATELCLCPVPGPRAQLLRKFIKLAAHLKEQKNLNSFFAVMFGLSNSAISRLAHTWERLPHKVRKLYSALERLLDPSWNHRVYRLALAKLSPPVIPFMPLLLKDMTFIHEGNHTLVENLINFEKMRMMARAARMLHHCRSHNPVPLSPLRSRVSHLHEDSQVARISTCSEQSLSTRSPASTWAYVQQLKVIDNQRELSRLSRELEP
Chain of Rap guanine nucleotide exchange factor 4 (Homo sapiens) (Q8WZA2 whole entry, looked up): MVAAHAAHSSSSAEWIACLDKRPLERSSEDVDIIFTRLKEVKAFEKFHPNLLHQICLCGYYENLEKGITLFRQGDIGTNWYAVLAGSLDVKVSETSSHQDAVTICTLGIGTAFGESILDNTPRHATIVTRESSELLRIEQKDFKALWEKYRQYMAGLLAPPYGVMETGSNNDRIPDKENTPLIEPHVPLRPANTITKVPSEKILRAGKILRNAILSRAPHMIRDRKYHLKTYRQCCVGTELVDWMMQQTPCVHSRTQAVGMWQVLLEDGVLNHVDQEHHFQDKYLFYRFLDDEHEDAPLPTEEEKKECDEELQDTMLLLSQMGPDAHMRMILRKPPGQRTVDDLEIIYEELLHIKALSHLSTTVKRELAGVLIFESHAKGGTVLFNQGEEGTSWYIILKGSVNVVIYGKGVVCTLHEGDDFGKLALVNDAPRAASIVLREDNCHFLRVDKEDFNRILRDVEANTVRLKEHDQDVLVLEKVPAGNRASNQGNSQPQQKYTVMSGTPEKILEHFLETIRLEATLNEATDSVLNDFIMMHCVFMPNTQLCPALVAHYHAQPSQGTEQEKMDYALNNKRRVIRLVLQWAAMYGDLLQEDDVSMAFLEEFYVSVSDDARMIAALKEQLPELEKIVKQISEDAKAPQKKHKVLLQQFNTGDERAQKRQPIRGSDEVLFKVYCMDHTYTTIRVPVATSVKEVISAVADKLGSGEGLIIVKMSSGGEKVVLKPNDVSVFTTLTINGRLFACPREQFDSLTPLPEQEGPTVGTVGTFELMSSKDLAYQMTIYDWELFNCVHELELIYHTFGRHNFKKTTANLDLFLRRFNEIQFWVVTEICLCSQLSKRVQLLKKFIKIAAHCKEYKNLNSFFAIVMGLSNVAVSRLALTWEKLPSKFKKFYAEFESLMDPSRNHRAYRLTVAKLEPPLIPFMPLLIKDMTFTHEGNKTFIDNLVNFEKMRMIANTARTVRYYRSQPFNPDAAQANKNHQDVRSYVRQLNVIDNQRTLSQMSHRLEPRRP

As to `O=C(CS(=O)(=O)c1ccccc1)c1cc2ccccc2oc1=O`, the Potency result in test [1] and in test [2] was “inactive” throughout. For the same molecule, the activation in test [3] was 8.75% [at 17.1 µM, percent relative to cAMP agonist control]. The activity change, negative = inhibition in test [4] is -20.4% [at 30.8 µM].

Consider `COC(=O)c1nc2nc(C)cc(=O)n2[nH]1`, for which the Potency result in test [1], in test [2], in test [3] and in test [4] was “inactive” in each case.

With `CC(=O)C1C(=O)C=C(c2cccs2)CC1c1ccccc1` (centres undefined), the Potency result in test [1] and in test [2] was “inactive” throughout. Moreover, in test [3], the activation was -4.19% [at 17.1 µM, percent relative to cAMP agonist control]. Moreover, the activity change, negative = inhibition in test [4] was 2.3% [at 30.8 µM].

As for `CCOC(=O)c1c(NC(=O)CSc2nc3ccc(C)cc3[nH]2)sc2c1CC(C)(C)NC2(C)C`, the Potency result in test [1], in test [2], in test [3] and in test [4] was “inactive” each time.

For `COc1ccc([C@H]2CC(=O)C=C(c3cc(OC)ccc3OC)C2)cc1`, the Potency result in test [1], in test [2], in test [3] and in test [4] was “inactive” throughout.

For `C=C(C)Cn1c(C)cc(C)c(S(=O)(=O)c2ccc(C)cc2)c1=O`, the Potency entry in test [1], in test [2], in test [3] and in test [4] was “inactive” throughout.

With `O=C(c1sc2cc(F)ccc2c1Cl)N1CCN(c2ccccc2)CC1`, the Potency entry in test [1], in test [2], in test [3] and in test [4] was “inactive” each time.

As for `O=C1/C(=C\c2ccc(Br)cc2)SC(=S)N1NS(=O)(=O)c1ccccc1`, in test [1], the Potency was 11.2 µM (active). For the same molecule, in test [2], the Potency result is “inactive”. The activation in test [3] is 10.7% [at 17.1 µM, percent relative to cAMP agonist control]. Moreover, in test [4], the activity change, negative = inhibition is 6.09% [at 30.8 µM].

For the molecule `Cc1cccc(C(=O)Oc2ccc(/C=N/NC(=O)c3cc(O)cc(O)c3)cc2)c1`, the Potency in test [1] was 16.9 µM (active). In addition, the Potency result in test [2], in test [3] and in test [4] was “inactive” in each case.

Consider `CCN(CC)C(=O)Cn1c(SCCOc2ccc(Cl)cc2)nc2ccccc21`, for which the Potency entry in test [1], in test [2], in test [3] and in test [4] was “inactive” throughout.

In the case of `CC(=O)N1CCc2c(sc(NC(=O)CS(=O)(=O)c3ccc(F)cc3)c2C(N)=O)C1`, the Potency entry in test [1], in test [2], in test [3] and in test [4] was “inactive” each time.

`O=C(Cc1ccccc1Cl)Nc1ccc(S(=O)(=O)N2CCOCC2)cc1`: the Potency entry in test [1], in test [2], in test [3] and in test [4] was “inactive” throughout.

Regarding `Cc1cnc(C(=O)OCC(=O)Nc2ccc(Oc3ccccc3)cc2)cn1`, the Potency result in test [1], in test [2], in test [3] and in test [4] was “inactive” each time.

Take `CCSc1oc(-c2cccs2)nc1S(=O)(=O)c1ccccc1`: the Potency entry in test [1], in test [2], in test [3] and in test [4] was “inactive” throughout.

Take `CCC(=O)NC(c1cccs1)c1cc([N+](=O)[O-])c2cccnc2c1O` (centres undefined): the Potency in test [1] is 42.6 µM (active). Further, the Potency entry in test [2], in test [3] and in test [4] was “inactive” each time.

On to `Cc1ccc(S(=O)(=O)Nc2ccccc2C(=O)Nc2nc(-c3ccc(F)cc3)cs2)cc1`, for which the Potency in test [1] is 42.6 µM (active). Also, the Potency entry in test [2], in test [3] and in test [4] was “inactive” each time.

Take `CCCCn1nnnc1C(c1ccccc1)N1CCN(c2ccc(F)cc2)CC1` (centres undefined): the Potency entry in test [1], in test [2], in test [3] and in test [4] was “inactive” each time.

As to `Cc1cc(C)cc(NC(=O)CSc2nnc(-c3cc4occc4n3C)n2-c2ccccc2C)c1`, the Potency result in test [1], in test [2], in test [3] and in test [4] was “inactive” each time.

Turning to `CCN(CC)c1ccc2cc(-c3nnc(-c4cccc(Cl)c4)o3)c(=O)oc2c1`, the Potency result in test [1] and in test [4] was “inactive” each time. Besides, the Potency in test [2] is 44.7 µM (active); in test [3] it was 35.5 µM (active).

As for `Cc1cc(Nc2ccccc2)c2c([N+](=O)[O-])ccc(C)c2n1`, the Potency entry in test [1], in test [2], in test [3] and in test [4] was “inactive” throughout.

For the molecule `CSc1nc(C)cc(C)c1S(=O)(=O)c1ccccc1C`, the Potency result in test [1] and in test [2] was “inactive” throughout. In addition, in test [3], the activation is 8.78% [at 17.1 µM, percent relative to cAMP agonist control]. For the same molecule, the activity change, negative = inhibition in test [4] is -5.37% [at 30.8 µM].
